# Experimental data: the supplement of paper PMC10849652
# Of roughly 7,900 targets only a part is listed; those with a hit were picked by preference. About 0.6% of all pairs of compound and target were hits. A number with no mark means an inactive call.
# Compound: CC(C)C1=C2N=C(C=C(N2N=C1)NCC3=CC=CC=C3)NCCCCCCN
# Test: log2 fold change, soluble protein after heating vs DMSO (PISA); higher = thermal stabilisation; K562 cells, 10 uM, 30 min; active = over 0.2 and 3.5 SD of the protein, either way, in both replicates (recomputed)
# Method in brief: (§1)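 K562 cells at 2×10^6 cells/mL were exposed to 10 μM compound for 30 min, then aliquots were heated for 3 min across 48°C-58°C, pooled, and extracted in PBS containing 0.5% NP-40 at 4°C. The supernatant after 21,000xg for 90 min was taken as soluble protein and measured by TMTpro 16plex LC-MS/MS with channel sums equalised. Thermal stability is reported relative to control samples, with values from duplicates. Fold changes are given on a log2 scale.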
# Chain of UniProt Q14289 (Q14289 whole entry, looked up): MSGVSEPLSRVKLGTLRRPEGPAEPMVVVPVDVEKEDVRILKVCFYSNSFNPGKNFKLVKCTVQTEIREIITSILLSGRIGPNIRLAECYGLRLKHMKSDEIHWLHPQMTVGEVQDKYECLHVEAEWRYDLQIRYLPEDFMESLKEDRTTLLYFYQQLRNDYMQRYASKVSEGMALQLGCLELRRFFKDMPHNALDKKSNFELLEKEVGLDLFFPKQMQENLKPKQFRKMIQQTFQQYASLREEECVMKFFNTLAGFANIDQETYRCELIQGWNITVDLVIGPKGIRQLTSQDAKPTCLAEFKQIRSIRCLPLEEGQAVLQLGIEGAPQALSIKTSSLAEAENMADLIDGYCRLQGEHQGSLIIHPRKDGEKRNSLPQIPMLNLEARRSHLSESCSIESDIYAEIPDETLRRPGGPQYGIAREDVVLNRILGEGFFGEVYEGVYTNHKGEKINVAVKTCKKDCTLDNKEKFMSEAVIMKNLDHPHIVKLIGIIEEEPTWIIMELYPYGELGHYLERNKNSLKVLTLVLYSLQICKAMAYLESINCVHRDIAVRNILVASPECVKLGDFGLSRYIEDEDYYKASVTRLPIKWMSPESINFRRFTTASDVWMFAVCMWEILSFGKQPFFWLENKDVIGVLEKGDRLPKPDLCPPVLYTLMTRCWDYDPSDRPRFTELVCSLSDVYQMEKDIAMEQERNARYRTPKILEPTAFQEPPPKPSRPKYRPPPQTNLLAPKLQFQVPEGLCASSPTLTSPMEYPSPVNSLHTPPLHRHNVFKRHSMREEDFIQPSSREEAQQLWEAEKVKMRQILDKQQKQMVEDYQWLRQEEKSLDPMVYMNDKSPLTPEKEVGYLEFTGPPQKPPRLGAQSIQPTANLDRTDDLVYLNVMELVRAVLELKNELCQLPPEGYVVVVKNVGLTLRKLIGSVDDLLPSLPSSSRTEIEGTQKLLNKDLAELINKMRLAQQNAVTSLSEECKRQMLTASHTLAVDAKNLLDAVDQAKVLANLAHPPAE
# Chain of UniProt O94806 (O94806 whole entry, looked up): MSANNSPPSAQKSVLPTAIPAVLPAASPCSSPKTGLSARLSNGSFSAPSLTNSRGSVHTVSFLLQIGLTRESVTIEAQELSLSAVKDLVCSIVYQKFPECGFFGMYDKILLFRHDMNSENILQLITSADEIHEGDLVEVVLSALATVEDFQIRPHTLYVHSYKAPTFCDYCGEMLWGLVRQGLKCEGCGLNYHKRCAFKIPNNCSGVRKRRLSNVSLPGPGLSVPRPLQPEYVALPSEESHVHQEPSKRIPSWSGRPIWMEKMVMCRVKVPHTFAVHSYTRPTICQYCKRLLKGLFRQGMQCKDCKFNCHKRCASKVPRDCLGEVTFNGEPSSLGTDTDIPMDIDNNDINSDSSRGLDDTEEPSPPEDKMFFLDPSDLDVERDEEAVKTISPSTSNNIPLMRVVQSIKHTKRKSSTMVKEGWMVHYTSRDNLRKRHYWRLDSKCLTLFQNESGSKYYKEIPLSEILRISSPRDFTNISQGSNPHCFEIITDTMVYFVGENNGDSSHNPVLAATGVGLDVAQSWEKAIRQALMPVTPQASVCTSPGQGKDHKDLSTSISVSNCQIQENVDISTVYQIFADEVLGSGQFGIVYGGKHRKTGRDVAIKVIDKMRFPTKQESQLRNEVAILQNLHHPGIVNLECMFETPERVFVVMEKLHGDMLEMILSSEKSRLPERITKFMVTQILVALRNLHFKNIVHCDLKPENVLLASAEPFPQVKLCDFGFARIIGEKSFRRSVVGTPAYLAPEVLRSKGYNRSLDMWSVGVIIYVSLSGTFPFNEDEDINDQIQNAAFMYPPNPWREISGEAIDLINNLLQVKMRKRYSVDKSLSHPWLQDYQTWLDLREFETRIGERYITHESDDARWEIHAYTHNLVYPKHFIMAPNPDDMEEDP
# Chain of UniProt P60484 (P60484 whole entry, looked up): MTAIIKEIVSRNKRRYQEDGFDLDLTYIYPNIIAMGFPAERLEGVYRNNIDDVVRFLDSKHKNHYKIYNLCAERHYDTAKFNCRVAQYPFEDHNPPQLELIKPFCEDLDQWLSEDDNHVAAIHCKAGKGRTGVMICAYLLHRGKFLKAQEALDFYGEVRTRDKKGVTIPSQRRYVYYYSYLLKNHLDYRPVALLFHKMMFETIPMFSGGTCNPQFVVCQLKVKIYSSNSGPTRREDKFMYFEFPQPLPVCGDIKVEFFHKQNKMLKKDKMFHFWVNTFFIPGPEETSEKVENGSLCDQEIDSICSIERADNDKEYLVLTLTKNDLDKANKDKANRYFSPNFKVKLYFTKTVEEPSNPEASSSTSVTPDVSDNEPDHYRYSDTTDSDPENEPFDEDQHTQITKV
# Chain of UniProt Q7Z3K3 (Q7Z3K3 whole entry, looked up): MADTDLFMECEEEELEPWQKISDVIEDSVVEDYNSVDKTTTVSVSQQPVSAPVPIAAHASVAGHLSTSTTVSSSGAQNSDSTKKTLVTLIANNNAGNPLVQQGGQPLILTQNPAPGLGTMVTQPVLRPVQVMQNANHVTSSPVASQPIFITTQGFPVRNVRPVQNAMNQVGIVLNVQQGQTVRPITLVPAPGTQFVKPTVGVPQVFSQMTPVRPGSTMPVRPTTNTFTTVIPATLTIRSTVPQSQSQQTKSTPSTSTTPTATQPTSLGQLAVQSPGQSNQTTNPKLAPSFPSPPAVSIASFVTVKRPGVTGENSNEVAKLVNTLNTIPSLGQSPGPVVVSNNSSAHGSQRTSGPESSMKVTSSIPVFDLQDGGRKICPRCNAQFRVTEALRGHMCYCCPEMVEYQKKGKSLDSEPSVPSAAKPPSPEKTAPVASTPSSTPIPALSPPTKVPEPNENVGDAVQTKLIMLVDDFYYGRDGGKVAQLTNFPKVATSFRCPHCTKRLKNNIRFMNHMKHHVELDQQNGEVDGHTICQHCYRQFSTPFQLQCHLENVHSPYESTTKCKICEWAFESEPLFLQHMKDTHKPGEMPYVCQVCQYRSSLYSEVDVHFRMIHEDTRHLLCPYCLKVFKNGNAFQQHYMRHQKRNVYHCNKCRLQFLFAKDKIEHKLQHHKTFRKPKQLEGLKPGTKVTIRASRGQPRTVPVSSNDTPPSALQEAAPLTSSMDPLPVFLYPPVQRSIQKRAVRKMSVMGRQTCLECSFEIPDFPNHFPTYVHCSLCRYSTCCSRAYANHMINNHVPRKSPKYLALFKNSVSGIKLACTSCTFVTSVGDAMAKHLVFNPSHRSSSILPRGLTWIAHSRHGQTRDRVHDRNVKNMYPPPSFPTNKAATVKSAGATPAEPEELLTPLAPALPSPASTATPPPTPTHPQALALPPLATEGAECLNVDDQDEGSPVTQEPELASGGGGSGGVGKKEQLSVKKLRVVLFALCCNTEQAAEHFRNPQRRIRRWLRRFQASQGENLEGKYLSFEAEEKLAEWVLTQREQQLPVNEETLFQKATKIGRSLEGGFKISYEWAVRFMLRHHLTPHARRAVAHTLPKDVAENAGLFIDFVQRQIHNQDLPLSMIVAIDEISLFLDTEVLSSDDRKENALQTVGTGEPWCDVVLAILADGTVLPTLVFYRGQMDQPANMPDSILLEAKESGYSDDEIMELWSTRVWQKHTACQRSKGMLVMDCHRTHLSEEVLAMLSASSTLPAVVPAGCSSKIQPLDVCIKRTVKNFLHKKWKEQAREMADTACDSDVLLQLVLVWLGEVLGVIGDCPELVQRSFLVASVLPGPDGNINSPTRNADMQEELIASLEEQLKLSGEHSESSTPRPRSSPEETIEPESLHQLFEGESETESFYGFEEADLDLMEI
# Chain of UniProt P41247 (P41247 whole entry, looked up): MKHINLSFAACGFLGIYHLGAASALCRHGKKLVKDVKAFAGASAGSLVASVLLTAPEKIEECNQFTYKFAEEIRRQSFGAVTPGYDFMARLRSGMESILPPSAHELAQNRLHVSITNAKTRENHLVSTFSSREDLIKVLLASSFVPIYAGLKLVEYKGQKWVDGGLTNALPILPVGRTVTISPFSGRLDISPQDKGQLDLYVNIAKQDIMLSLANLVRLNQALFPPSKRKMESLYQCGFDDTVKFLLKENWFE
# Chain of UniProt Q5JVF3 (Q5JVF3 whole entry, looked up): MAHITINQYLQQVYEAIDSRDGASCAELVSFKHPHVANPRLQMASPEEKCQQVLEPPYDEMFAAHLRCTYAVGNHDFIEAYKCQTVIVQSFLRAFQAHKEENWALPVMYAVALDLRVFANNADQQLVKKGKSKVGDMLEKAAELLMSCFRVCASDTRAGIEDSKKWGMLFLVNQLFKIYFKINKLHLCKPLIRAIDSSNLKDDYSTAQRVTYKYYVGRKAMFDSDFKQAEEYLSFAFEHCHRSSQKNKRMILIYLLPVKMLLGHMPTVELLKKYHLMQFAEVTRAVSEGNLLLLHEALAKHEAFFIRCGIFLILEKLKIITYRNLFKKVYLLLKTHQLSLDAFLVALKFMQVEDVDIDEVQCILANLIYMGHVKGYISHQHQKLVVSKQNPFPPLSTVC
# Chain of UniProt Q13362 (Q13362 whole entry, looked up): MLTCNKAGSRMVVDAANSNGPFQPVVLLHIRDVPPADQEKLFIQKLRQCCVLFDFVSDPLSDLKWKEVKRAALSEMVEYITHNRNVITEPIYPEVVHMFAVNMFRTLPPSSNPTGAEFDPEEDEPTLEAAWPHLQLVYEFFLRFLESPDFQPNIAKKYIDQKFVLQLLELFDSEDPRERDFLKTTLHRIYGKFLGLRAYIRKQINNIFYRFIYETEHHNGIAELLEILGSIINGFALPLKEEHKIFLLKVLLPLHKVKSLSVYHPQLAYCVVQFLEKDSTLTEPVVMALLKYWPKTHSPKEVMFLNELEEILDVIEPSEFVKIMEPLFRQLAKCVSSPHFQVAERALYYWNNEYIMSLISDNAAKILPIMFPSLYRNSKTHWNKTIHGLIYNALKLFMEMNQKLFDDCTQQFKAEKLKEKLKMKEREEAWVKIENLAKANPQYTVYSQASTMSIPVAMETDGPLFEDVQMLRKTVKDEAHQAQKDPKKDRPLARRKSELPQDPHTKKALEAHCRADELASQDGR
row,Target,log2 fold change
1,PCBP2 (UniProt F8VZX2),-0.127
2,PHC3 isoform 7 (UniProt Q8NDX5),-0.219
3,PPP2R5C isoform 2 (UniProt Q13362),-0.146
4,POGZ (UniProt Q7Z3K3),0.066
5,PPP1R12C (UniProt Q9BZL4),-0.126
6,PTEN isoform 2 (UniProt P60484),-0.629 (active)
7,PPP2R5B (UniProt Q15173),0.092
8,PDE4DIP (UniProt E9PS60),0.171
9,PCID2 (UniProt Q5JVF3),-0.428 (active)
10,POLB (UniProt P06746),0.091
11,PEX5 isoform 4 (UniProt P50542),0.066
12,PPP1R12B isoform 6 (UniProt O60237),-0.074
13,PUM1 (UniProt Q14671),-0.226
14,PSMC1 (UniProt G3V4X1),-0.089
15,PRKD3 (UniProt O94806),-0.129
16,PNPLA4 (UniProt P41247),0.115
17,PHRF1 (UniProt Q9P1Y6),0.718 (active)
18,PRKX (UniProt P51817),-0.274
19,PTK2B (UniProt Q14289),-0.244
20,PI4K2B (UniProt Q8TCG2),-0.131

# Compound: CC(C)C[C@@H](C=O)NC(=O)[C@H](CC(C)C)NC(=O)[C@H](CC(C)C)NC(=O)OCc1ccccc1
# Test: as above
# Method in brief: as §1
row,Target,log2 fold change
1,PCBP2 (UniProt F8VZX2),0.138
2,PCF11 (UniProt O94913),-0.083
3,PPP2R5C isoform 2 (UniProt Q13362),-0.095
4,POGZ (UniProt Q7Z3K3),0.038
5,PPP1R12C (UniProt Q9BZL4),-0.041
6,PSMA3 (UniProt H0YJ03),0.067
7,PTEN isoform 2 (UniProt P60484),0.083
8,PMS2CL (UniProt Q68D20),-0.258
9,PCID2 (UniProt Q5JVF3),-0.02
10,POLB (UniProt P06746),0.143
11,PEX5 isoform 4 (UniProt P50542),0.123
12,PIAS4 (UniProt Q8N2W9),0.035
13,PUF60 isoform 2 (UniProt Q9UHX1),-0.203
14,PGK2 (UniProt P07205),0.063
15,PRKD3 (UniProt O94806),0.06
16,PNPLA4 (UniProt P41247),0.209
17,PSD3 (UniProt Q9NYI0),-0.055
18,PHRF1 (UniProt Q9P1Y6),0.119
19,PLCXD1 (UniProt Q9NUJ7),0.175
20,PKM isoform 2 (UniProt P14618),0.023
21,PTK2B (UniProt Q14289),0.052
22,PI4K2B (UniProt Q8TCG2),-0.017
23,PSMA3 (UniProt G3V4X5),0.733 (active)
